Test results from PubChem BioAssay (NCI).
Compounds without any hit were thinned out: in the full panel of roughly 79,000, 15% have a hit. Values without a mark were called inactive. Active and inactive are the calls of the source. Cut-off read from the data, not from the text of the source: active = growth inhibition above about 70%; inactive = the rest.

Tests used:
[1] = NCI Yeast Anticancer Drug Screen. Data for the rad50 strain (AID 155);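 note: 0% = growth of vehicle-only cultures of the same strain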; conditions: S. cerevisiae rad50 strain growth inhibition; at 50.0 µM; active compounds read high
Procedure, shortened: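 Growth of the mutant yeast was measured after compound exposure and referenced to vehicle-treated cultures.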

[2] = NCI Yeast Anticancer Drug Screen. Data for the mec2-1 strain (AID 157); conditions: S. cerevisiae mec2-1 strain, at 50.0 µM, active compounds read high
Procedure, shortened: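 Mutant yeast (mec2-1) grown with compound; growth inhibition relative to vehicle control reported.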

[3] = NCI Yeast Anticancer Drug Screen. Data for the sgs1 mgt1 strain (AID 161);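 note: 0% = growth of cultures given vehicle only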; conditions: S. cerevisiae sgs1 mgt1 strain, at 50.0 µM, active compounds read high
Procedure, shortened: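 This yeast growth screen uses a strain with defined DNA-repair lesions; compound-treated growth is compared with vehicle-treated growth.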

[4] = NCI Yeast Anticancer Drug Screen. Data for the cln2 rad14 strain (AID 165);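 note: 0% = growth equal to vehicle treated cultures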; conditions: S. cerevisiae cln2 rad14 strain, at 50.0 µM, active compounds read high
Procedure, shortened: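 Readout is yeast growth inhibition versus vehicle-treated controls, using a strain with cln2 and rad14 alterations exposed to compound.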

[5] = NCI Yeast Anticancer Drug Screen. Data for the bub3 strain (AID 167); conditions: S. cerevisiae bub3 mutant strain, at 50.0 µM, active compounds read high
Procedure, shortened: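 Whole-cell yeast assay. The mutant strain was incubated with compounds, and growth inhibition was determined by comparison with vehicle-treated cells.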

[6] = NCI Yeast Anticancer Drug Screen. Data for the mlh1 rad18 strain (AID 175); conditions: S. cerevisiae mlh1 rad18 strain growth inhibition; at 50.0 µM; active compounds read high
Procedure, shortened: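 Genetically defined yeast (DNA repair-deficient) exposed to compounds; growth inhibition determined relative to vehicle.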

SMILES | growth inhibition [1] | growth inhibition [2] | growth inhibition [3] | growth inhibition [4] | growth inhibition [5] | growth inhibition [6]
CCc1c(CN)c(CC)c(CNC2=NCCN2)c(CC)c1CNC1=NCCN1 | 13.6% | 3.45% | 12.2% | 10.9% | 12.8% | 15.2%
CC1Cc2c(cc(N)nc2Br)NC1=O (stereo unspecified) | -10.6% | -6.05% | 6.95% | 19.2% | 3.35% | 10.1%
O=C(NC(=O)c1ccccc1F)Nc1ccc(Cl)cc1 | 27.1% | 37.3% | 24.6% | 56.8% | 49.8% | 43.1%
CCCCCCC(C)Cl (stereo unspecified) | 18.9% | -6.05% | 15.8% | 23.7% | 5.9% | 1.05%
O=c1[nH]c2cc([N+](=O)[O-])ccc2nc1/C=C(\O)c1ccco1 | 7.7% | -14.2% | 7.9% | -0.65% | -18.7% | 22.1%
N#CCC(=O)N/N=C1\C(=O)N(c2ccc(Cl)cc2)C(=O)C(=O)C1c1nc2ccccc2o1 (stereo unspecified) | 22.4% | -11.8% | 0.4% | 16.5% | 1.35% | 8.45%
COc1ccccc1C(O)c1ccccc1 (stereo unspecified) | 9.6% | -30.4% | 15.3% | 11.4% | 9.3% | 3.75%
CC(C(=O)c1ccc(Cl)cc1)[n+]1cc(Br)cc(Br)c1 (stereo unspecified) | -22.6% | -14.2% | -9.3% | -19.4% | -21.4% | -10.2%
CC(=O)Nc1ccc(S(=O)(=O)O)c(C(F)(F)F)c1 | 17.1% | 21.1% | 12.6% | -8% | 26.5% | 11.4%
O=C(CN1CCOCC1)NC(=O)c1ccccc1 | -3.6% | -3.6% | 6.25% | 1.5% | -0.1% | -10.7%
CC(C)(C)N=C1CC(C)(C)c2ccccc2C(=Nc2ccccc2)S1 | 23.2% | 9.55% | 24.8% | 24.1% | 8.3% | 15.3%
O=c1[nH]c(-c2ccccc2)nc2[nH]ncc12 | -3.2% | -11.3% | 23.1% | 9.45% | -7.4% | 6.15%
COC(=O)/C(C)=C/C=C/C(C)C(O)C(C)C1OC(CC(OC)OC)C(C)C(O)C1C (stereo unspecified) | 28.9% | 22.2% | 9.75% | 2.65% | 2.9% | 19.9%
CCCC(=N)OCC | -3.45% | -27.4% | -20.4% | -0.45% | 3.75% | -5.05%
O=C(OCC(OC(=O)c1ccccc1)C(OC(=O)c1ccccc1)C(COC(=O)c1ccccc1)OC(=O)c1ccccc1)c1ccccc1 (stereo unspecified) | 67% | 26.1% | 56.9% | 0.2% | 16.4% | 52.4%
NC(=O)c1nsc(-c2ccc([N+](=O)[O-])cc2)c1N | -10.8% | 0.9% | -1.8% | 30.6% | -17.8% | -3.7%
Cc1cc(OC(=O)c2ccccc2)cc(C)c1OC(=O)c1ccccc1 | 10% | 2.9% | 0.1% | -6.15% | 7.15% | -6.7%
CCN(CC)C(=O)c1ccccc1C | 17.2% | -2.65% | -9.7% | 6.7% | -3.85% | 0.45%
C/C(=C\c1ccccc1)C(=O)c1ccccc1 | -0.45% | 3.85% | 1.3% | -3.15% | 3.45% | 20%
COC(=O)/C=C(\C(=O)c1ccccc1)c1ccccc1 | 6.05% | 4.25% | -4.1% | 8.95% | 0.3% | 11.9%
C=C1C(=O)O[C@@H]2/C=C(\C)CC/C=C(/C)CC[C@@H]12 | 45.8% | 52.2% | 61.6% | 32.8% | 54.4% | 58.1%

SMILES | growth inhibition [1] | growth inhibition [2] | growth inhibition [3] | growth inhibition [4] | growth inhibition [5] | growth inhibition [6]
N#CC(c1ccccc1)N1CCCN(C(C#N)c2ccccc2)C1c1ccccc1O (stereo unspecified) | 31.4% | -8.65% | -6.85% | 17.9% | 18.4% | 13.2%
Cc1cccc(C(=O)OCc2ccccc2CN2CCCC2)c1 | 1.5% | -7.75% | -10.1% | 2.85% | -2.05% | -1.45%
S=C(NCc1ccccc1)Nc1ncn[nH]1 | 5.1% | 0.25% | -5.8% | -22.9% | 3.55% | 3.8%
COc1cc(COC(=O)c2ccc(CSc3ccc(Cl)cc3)o2)cc(OC)c1OC | -19.4% | -33% | -0.75% | -8.4% | -13.9% | -10.8%
O=C1CN(c2ccccc2)Cc2nc(Cl)ccc2N1 | 39.9% | 7.45% | 24.4% | 17.4% | 3.55% | 72.5% (active)
O=C(c1ccc(O)c(C(=O)O)c1)c1ccc(O)c(C(=O)O)c1 | 10.9% | -13.9% | -5.3% | -0.7% | -19.9% | -2.85%
COc1ccc(SC2=CC(=O)c3ccccc3C2=O)cc1 | 41% | 11.2% | 34.2% | -16.4% | -11.6% | 30.6%
O=C1OC(=O)c2c1cccc2[N+](=O)[O-] | -7.55% | 0% | -2.6% | -14.4% | -5.2% | 2.7%
CC1=NN(C(=O)c2ccccc2)C(=O)C1N=Nc1ccc([N+](=O)[O-])cc1 (stereo unspecified) | -3.3% | -5.5% | -2.5% | -10.8% | 0% | -3.35%
Cc1ccccc1NC(=O)c1ccccc1 | 1.35% | 2.3% | -5.6% | -14.7% | 5.85% | 3.1%
CC1(C)CNCC2(C)OCCCOC3(C)CNCC(C)(C)NC(=O)C(C)(CNCC(C)(C)NC3=O)OCCCOC(C)(CNCC(C)(C)NC2=O)C(=O)N1 | -22.6% | -21.1% | -24.4% | 16.1% | -3.05% | -21.7%
CCCN1C(=O)c2cc(=O)[nH]c(O)c2C1C (stereo unspecified) | -14.2% | -10.9% | -8.75% | 9% | -13.3% | 0.4%
COc1ccc2c(c1OC)C1(CCN(C)C)CC(O)CCC1C=C2 (stereo unspecified) | 20.4% | 7.95% | 5.75% | -4.6% | 13.2% | 18.1%
COc1ccc(/C=c2\sc3n(c2=O)C(N)=C(C#N)C(c2ccc(OC)cc2)C=3c2nc3ccccc3[nH]2)cc1 (stereo unspecified) | 18.1% | -13.2% | 9.95% | -16.1% | 8.95% | 11.3%
COC(=O)OCC1OC(OC(C)=O)C2OC(=O)OC12 (stereo unspecified) | 8.55% | -16.9% | -16.7% | 5.45% | 2.35% | -3.15%
CCN1CCCC(Nc2nc(Nc3cc(Cl)cc(Cl)c3)nc3ccc(Cl)cc23)C1 (stereo unspecified) | 97.3% (active) | 97.1% (active) | 97.5% (active) | 95.5% (active) | 96.8% (active) | 95.8% (active)
COc1cccc(C2CC(c3cc(OC)c(OC)c(OC)c3)CC(c3cccc(OC)c3)N2)c1 (stereo unspecified) | -5.4% | 1.45% | 15.2% | 16.4% | 19.6% | 5.7%
CNc1ccc(C(=O)NC(CCC(=O)O)C(=O)O)cc1I (stereo unspecified) | 36.6% | -6.2% | -4.1% | 0.15% | 5.5% | 10.3%
O=NC(C[N+](=O)[O-])c1ccccc1 (stereo unspecified) | 4.6% | -21.9% | 2.7% | -40.7% | 6.55% | -24.4%
Nc1nc2cc(COc3ccc(C(=O)O)cc3)ccc2nc1-c1ccccc1 | -28.6% | -17.9% | -13.8% | -2.9% | -26.2% | -15.1%
